Results published in ChEMBL document CHEMBL1961873, “Compounds: GSK PKIS; Assays: Nanosyn kinase panel” (2012).

Assays:
[1] = target: T1, Serine/threonine-protein kinase Nek9 (Homo sapiens) (UniProt Q8TD19); conditions: at 1 µM;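 note: each value is a mean percent inhibition of NEK9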
T1 sequence (whole entry): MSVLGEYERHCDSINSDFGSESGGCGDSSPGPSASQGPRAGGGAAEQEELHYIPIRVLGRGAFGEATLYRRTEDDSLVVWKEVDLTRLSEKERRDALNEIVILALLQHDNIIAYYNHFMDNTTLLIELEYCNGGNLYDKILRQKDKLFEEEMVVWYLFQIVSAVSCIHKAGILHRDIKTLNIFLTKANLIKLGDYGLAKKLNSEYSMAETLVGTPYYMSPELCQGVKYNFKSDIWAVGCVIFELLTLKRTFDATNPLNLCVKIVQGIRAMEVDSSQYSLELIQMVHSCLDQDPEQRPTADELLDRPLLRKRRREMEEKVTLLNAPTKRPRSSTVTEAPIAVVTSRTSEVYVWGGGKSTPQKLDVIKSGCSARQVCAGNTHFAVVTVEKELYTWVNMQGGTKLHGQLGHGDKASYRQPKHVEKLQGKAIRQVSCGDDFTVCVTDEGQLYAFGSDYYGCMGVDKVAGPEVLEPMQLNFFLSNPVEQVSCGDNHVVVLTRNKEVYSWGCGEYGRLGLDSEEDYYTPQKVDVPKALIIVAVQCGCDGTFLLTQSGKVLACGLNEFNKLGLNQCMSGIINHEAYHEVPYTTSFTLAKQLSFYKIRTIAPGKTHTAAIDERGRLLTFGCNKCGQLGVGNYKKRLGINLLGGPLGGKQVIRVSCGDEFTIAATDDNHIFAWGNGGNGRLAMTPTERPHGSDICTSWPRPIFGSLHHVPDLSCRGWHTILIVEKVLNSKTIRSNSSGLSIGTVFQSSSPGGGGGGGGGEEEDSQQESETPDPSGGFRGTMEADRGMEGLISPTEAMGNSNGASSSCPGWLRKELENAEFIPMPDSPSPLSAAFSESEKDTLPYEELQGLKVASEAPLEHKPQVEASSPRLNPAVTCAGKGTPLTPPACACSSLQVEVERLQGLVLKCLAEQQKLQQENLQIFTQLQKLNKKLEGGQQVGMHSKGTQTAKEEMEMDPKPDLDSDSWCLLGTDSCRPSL

[2] = target: Serine/threonine-protein kinase PLK1 (Homo sapiens) (UniProt P53350); conditions: at 0.1 µM
[3] = target: Serine/threonine-protein kinase PLK1 (Homo sapiens) (UniProt P53350); conditions: at 1 µM
[4] = target: T2, Dual specificity protein kinase TTK (Homo sapiens) (UniProt P33981); conditions: at 0.1 µM
T2 sequence (whole entry): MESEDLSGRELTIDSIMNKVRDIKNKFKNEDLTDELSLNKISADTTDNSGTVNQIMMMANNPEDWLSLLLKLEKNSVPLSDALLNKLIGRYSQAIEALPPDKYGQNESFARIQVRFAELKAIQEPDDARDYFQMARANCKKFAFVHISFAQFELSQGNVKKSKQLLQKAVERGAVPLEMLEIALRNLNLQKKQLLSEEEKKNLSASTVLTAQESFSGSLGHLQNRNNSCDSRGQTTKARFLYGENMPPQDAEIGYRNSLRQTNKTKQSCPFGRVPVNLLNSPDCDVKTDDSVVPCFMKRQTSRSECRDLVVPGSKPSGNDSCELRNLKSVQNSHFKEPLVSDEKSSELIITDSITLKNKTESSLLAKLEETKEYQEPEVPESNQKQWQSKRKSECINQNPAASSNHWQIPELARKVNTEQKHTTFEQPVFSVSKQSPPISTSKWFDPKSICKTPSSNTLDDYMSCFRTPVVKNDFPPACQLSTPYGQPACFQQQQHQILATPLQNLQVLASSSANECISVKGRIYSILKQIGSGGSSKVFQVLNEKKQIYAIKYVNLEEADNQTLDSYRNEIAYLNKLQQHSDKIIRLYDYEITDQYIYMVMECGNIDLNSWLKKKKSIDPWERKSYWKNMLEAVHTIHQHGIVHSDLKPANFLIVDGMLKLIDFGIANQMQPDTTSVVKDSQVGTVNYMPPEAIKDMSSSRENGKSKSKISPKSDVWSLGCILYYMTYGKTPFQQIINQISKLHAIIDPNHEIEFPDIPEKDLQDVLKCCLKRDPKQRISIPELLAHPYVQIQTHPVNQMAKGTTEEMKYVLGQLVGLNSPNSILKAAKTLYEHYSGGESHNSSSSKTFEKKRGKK

[5] = system: T3, Receptor-type tyrosine-protein kinase FLT3 (Homo sapiens), P36888 [D835Y]; conditions: at 1 µM
T3 sequence (whole entry): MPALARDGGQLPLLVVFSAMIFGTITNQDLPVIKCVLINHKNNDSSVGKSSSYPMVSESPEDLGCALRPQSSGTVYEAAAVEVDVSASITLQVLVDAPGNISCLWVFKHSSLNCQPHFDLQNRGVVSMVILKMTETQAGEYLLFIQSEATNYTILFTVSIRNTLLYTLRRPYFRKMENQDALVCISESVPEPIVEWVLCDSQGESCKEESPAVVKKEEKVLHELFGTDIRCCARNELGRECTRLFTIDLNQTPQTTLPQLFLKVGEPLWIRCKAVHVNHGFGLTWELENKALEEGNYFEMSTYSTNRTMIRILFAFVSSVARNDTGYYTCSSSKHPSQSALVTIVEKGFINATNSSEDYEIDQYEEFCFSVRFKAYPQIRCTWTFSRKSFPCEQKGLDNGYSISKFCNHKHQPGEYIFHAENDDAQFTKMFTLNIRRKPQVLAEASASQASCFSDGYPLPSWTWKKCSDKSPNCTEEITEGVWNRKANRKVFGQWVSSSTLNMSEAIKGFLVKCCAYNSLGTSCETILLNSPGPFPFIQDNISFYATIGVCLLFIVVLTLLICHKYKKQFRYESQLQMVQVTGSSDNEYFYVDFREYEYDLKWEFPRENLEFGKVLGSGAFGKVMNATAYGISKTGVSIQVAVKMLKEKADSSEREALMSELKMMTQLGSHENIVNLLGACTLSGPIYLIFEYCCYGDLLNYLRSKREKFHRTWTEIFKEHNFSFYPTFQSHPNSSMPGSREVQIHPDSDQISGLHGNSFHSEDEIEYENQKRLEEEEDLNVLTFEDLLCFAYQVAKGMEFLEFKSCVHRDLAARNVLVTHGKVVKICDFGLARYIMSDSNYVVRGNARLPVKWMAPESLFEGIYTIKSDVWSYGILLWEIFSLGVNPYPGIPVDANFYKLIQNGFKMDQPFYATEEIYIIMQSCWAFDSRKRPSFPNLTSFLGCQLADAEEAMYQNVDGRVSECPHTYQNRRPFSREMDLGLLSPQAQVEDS

[6] = target: Vascular endothelial growth factor receptor 3 (Homo sapiens) (UniProt P35916); conditions: at 0.1 µM
[7] = target: Vascular endothelial growth factor receptor 3 (Homo sapiens) (UniProt P35916); conditions: at 1 µM
[8] = target: Macrophage colony-stimulating factor 1 receptor (Homo sapiens) (UniProt P07333); conditions: at 0.1 µM
[9] = target: Macrophage colony-stimulating factor 1 receptor (Homo sapiens) (UniProt P07333); conditions: at 1 µM
[10] = target: Tyrosine-protein kinase Fyn (Homo sapiens) (UniProt P06241); conditions: at 0.1 µM
Tyrosine-protein kinase Fyn (Homo sapiens), sequence (P06241 2-537 limits assumed): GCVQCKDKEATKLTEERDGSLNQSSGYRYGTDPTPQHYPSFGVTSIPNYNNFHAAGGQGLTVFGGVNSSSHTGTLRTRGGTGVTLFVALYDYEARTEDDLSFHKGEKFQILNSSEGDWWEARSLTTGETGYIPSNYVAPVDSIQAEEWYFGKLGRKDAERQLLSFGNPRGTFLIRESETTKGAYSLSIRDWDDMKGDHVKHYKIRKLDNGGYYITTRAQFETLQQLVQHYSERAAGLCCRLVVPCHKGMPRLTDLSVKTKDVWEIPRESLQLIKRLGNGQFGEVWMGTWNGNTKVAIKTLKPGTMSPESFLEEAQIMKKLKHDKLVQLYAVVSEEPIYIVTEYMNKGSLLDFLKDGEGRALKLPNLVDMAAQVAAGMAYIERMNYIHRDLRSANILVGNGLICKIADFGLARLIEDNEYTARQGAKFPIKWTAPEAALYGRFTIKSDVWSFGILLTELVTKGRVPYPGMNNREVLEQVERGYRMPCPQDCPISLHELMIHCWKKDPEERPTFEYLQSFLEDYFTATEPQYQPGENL

Macrophage colony-stimulating factor 1 receptor (Homo sapiens), sequence (P07333 whole entry): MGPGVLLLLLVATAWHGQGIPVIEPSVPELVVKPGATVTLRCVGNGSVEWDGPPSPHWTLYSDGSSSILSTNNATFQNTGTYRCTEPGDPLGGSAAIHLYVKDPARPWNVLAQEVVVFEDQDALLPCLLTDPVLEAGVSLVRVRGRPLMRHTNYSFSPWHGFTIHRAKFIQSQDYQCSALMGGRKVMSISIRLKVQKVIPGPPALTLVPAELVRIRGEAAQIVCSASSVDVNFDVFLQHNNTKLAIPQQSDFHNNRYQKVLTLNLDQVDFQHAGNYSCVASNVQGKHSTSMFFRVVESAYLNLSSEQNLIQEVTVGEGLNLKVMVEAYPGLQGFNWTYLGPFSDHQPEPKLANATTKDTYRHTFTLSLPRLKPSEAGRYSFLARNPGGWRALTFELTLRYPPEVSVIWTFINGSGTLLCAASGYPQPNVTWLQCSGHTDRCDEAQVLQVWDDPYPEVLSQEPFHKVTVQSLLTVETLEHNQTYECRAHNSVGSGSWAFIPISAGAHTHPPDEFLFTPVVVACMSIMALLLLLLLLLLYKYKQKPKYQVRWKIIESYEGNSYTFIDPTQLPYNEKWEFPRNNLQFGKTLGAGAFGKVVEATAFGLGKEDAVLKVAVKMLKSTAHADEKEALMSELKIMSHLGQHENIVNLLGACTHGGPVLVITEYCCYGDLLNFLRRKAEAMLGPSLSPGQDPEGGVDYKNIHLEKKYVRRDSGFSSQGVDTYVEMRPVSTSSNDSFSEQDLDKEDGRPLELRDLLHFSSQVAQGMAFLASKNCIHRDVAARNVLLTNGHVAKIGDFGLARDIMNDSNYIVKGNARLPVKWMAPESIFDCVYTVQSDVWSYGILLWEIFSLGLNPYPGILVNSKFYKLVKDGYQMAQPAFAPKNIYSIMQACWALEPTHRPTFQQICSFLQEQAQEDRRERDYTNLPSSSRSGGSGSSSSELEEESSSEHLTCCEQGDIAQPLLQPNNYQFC
Serine/threonine-protein kinase PLK1 (Homo sapiens), sequence (P53350 whole entry): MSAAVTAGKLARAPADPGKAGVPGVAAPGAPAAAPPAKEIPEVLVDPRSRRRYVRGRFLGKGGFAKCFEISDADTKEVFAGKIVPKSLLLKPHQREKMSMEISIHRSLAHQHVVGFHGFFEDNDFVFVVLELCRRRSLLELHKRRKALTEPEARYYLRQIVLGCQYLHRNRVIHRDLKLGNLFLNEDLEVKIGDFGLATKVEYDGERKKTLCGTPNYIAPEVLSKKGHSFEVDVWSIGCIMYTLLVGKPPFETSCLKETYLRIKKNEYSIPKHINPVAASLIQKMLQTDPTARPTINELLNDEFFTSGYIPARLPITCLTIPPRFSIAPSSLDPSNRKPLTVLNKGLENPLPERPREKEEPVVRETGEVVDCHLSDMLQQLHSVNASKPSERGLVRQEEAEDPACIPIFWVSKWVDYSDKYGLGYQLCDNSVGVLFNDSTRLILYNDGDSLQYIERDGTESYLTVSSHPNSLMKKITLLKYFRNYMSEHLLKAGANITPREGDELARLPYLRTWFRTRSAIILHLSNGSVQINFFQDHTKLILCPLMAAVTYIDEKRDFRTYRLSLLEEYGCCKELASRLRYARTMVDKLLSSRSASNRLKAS
Vascular endothelial growth factor receptor 3 (Homo sapiens), sequence (P35916 whole entry): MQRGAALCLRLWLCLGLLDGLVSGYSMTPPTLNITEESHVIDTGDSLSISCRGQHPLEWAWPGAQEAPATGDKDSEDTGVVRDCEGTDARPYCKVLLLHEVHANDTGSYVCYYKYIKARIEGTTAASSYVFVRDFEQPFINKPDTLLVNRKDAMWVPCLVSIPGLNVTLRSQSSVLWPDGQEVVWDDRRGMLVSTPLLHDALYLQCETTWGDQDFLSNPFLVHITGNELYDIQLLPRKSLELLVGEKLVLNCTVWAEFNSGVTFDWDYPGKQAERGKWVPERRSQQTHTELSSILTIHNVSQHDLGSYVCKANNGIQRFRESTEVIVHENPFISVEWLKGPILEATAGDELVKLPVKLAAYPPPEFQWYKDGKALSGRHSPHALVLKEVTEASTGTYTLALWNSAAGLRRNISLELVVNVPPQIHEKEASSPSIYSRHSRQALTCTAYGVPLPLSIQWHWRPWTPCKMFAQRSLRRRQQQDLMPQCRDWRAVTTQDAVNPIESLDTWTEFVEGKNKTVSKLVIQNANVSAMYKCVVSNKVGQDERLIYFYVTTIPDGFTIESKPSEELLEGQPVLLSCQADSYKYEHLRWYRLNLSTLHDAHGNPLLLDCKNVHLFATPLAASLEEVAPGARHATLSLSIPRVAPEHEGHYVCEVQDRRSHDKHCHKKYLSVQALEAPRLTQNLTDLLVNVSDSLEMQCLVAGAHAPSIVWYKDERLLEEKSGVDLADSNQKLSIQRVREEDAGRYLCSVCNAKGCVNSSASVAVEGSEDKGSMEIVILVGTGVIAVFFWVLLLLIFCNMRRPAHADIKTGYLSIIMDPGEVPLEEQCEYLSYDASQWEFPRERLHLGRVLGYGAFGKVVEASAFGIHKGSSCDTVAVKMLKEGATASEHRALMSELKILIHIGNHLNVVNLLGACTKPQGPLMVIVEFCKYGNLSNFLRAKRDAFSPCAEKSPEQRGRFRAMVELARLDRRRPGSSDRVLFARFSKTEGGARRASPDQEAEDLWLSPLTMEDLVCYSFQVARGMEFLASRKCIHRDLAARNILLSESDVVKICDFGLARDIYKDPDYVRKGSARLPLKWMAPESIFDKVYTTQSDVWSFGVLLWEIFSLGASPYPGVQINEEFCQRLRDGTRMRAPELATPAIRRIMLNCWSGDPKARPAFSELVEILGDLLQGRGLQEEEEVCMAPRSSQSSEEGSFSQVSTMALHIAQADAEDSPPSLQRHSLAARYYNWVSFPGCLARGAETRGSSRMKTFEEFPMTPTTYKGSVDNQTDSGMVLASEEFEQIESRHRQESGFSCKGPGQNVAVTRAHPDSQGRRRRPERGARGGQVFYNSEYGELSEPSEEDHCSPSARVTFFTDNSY

Compound	inhibition [1]	inhibition [2]	inhibition [3]	inhibition [4]	inhibition [5]	inhibition [6]	inhibition [7]	inhibition [8]	inhibition [9]	inhibition [10]
CC1=C(C(=O)Nc2ccc3[nH]ncc3c2)C(c2ccc(F)cc2)N=C(c2ccc(C(F)(F)F)nc2)N1 (stereo not given)	-1.51%	1.85%	1.78%	3.99%	1.9%	1.85%	0.82%	3.03%	2.25%	4.17%
COc1cc(N2CCN(C(C)C)CC2)ccc1Nc1nc(Nc2cccc3ncccc23)c2cc[nH]c2n1	-1.45%	-0.26%	0.8%	52.1%	1.87%	0.19%	0.22%	1.9%	3.33%	2.06%
COc1cc(Nc2ncc(-c3ccccc3)o2)cc(OC)c1	7.35%	4.62%	2.5%	10%	36.7%	1.25%	9.4%	14.5%	56.3%	2.7%
c1ccc(-c2n[nH]cc2-c2ccnc(-c3ccc(OCCn4ccnc4)cc3)c2)nc1	2.33%	1.2%	2.17%	3.26%	5.27%	5.33%	16.4%	2.61%	11.8%	2.86%
COC(=O)Nc1nc2cc(Oc3ccc(NC(=O)Nc4ccccc4)cc3)ccc2[nH]1	6.76%	2.19%	4.22%	6.44%	2.44%	1.7%	-0.36%	11.4%	21.8%	0.67%
O=C1Nc2ccccc2/C1=C1\CCc2cc(O)ccc21	8.07%	4.12%	4.17%	12.1%	70.6%	7.22%	24.6%	17.3%	59.6%	5.55%
CS(=O)(=O)CCNCc1ccc(-c2ccc3ncnc(Nc4ccc(OCc5ccccc5)cc4)c3c2)o1	15.5%	3.64%	3.52%	5.7%	-0.67%	-0.25%	4.64%	1.81%	6.19%	1.87%
CC1(C)CC(n2cnc(-c3ccc(F)cc3)c2-c2ccnc(N)n2)CC(C)(C)N1	2.47%	2.09%	0.76%	-0.55%	0.24%	3.06%	2.77%	1.31%	0.54%	1.49%
CCS(=O)(=O)c1ccc(OC)c(Nc2ncc(-c3cccc(C(C)=O)c3)o2)c1	3.45%	2.42%	2.98%	5.81%	87.2%	10.7%	47.3%	10.2%	34.7%	26.4%
CC(C)c1ccc(-c2cc(-c3c[nH]nc3-c3ccccn3)ccn2)cc1	2.93%	0.48%	0.41%	2.65%	1.71%	1.37%	5.15%	0.03%	3.63%	1.14%
Fc1ccc(Nc2nccc(-c3c(-c4ccc(C(F)(F)F)cc4)nn4ncccc34)n2)cc1F	1.67%	2.18%	2.92%	7.64%	-2.39%	0.19%	-1.91%	2.64%	6.66%	0.1%
Cc1c2ccc(N(C)c3ccnc(Nc4cccc(S(N)(=O)=O)c4)n3)cc2nn1C	6.19%	3.29%	3.99%	8.91%	13.8%	58.8%	93.8%	78.4%	91.7%	13.8%
Cc1ccc(-c2cc3c(NC(=O)C4CC4)ncnc3o2)cc1	4.87%	3.28%	2.79%	6.01%	3.4%	3.84%	9.25%	20.6%	66.9%	6.5%
CCOc1ccc2c(-c3ccnc(Nc4cc(OC)cc(C(F)(F)F)c4)n3)cnn2n1	7.2%	0.53%	1.68%	-0.36%	17%	15.8%	22.8%	2.34%	17.2%	3.33%
COc1ccc2ncn(-c3cc(O[C@H](C)c4ccccc4C(F)(F)F)c(C(N)=O)s3)c2c1	83.6%	97%	99.2%	0.16%	2.3%	1.9%	15%	-0.05%	5.84%	0.53%
